The values below come from the supplement of paper PMC12645437, “Orthogonal IMiD-Degron Pairs Induce Selective Protein Degradation in Cells” (ACS Chemical Biology, 2025).

For the experiment, the target named is T1, CRBN, Q96SW2.
T1 chain: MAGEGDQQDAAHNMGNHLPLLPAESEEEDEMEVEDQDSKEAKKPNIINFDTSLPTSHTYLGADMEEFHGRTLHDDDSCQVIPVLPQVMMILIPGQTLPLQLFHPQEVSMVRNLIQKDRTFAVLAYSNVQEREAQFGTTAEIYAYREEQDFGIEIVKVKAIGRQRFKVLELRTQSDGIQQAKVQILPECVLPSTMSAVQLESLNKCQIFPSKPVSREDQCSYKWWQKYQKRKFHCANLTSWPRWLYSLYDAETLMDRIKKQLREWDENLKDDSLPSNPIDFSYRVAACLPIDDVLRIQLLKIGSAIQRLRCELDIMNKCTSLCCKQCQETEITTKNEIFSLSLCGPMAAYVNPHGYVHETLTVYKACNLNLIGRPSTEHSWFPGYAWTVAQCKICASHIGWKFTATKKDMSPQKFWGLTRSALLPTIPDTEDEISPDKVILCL
Nature of the experiment: log2 fold change of degron read counts, EGFP-low vs EGFP+ sorted cells (limma voom), compound-induced degradation; higher = more compound-induced degradation of the degron-EGFP fusion; degrons are variants of IKZF1/3 zinc finger 2; compound dose not given here. As to conditions: Jurkat, 18 h. On the procedure: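 Pooled library of 8380 IKZF3 ZF2 degron mutants (positions 146-167 varied within the IKZF3 130-189 degron; only the varied core is printed, flanks not printed) fused to EGFP with IRES-mCherry, lentivirally expressed in Jurkat cells. mCherry+ cells were treated with one IMiD compound for 18 h (dose not stated) and FACS-sorted into EGFP-low and EGFP+ populations. Degron sequences were counted by NGS, and log2FC (EGFP-low vs EGFP+) was estimated by limma voom over 3 biological replicates.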

[1] abbreviates: compound: compound 19 (5-tert-butyl-thalidomide).
The mark [2] stands for this setting: compound: compound 22 (5-morpholino-thalidomide).
[3] abbreviates: compound: compound 33 (diphenyl IMiD analogue).

Whole data set: some 8,300 sequences, median “log2 fold change of degron read counts, EGFP-low vs EGFP+ sorted cells (limma voom), compound-induced degradation” near -1.1, cut for the highest 2% near 3.2. This excerpt belongs to a sample that is enriched for the highest values.
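Note: pooled lentiviral library of zinc finger degron-EGFP fusions in mCherry-positive Jurkat cells, FACS-sorted after compound exposure, with degron abundance counted by next-generation sequencing.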

Consider FYCPICGHNFTQKGNLLRHIKL [46F_47Y_49P_50I_52G_53H_54N_55F_67L_, Q9UKT9], for which the “log2 fold change of degron read counts” value is, setting by setting: under setting [1], -1.61; under setting [2], -1.84; under setting [3], -0.993; (compound: thalidomide) -1.92.
Taken in the same sequence, the figures for LVCPICGFPCTQKGNLLRHIKL [46L_47V_49P_50I_52G_53F_54P_55C_67L_, Q9UKT9] were 0.138, 1.61, 0.747 and 1.9.
Taken in the same sequence, the figures for LECPICGFSCTQKGNLLRHIKL [46L_47E_49P_50I_52G_53F_54S_55C_67L_, Q9UKT9] were 1.9, 0.453, 2.42 and 3.62.
Taken in the same sequence, the figures for LICPICGFSCTQKGNLLRHIKL [46L_47I_49P_50I_52G_53F_54S_55C_67L_, Q9UKT9] were 0.996, 3.08, 2.1 and 3.18.
In the case of LDCPICGFSCTQKGNLLRHIKL [46L_47D_49P_50I_52G_53F_54S_55C_67L_, Q9UKT9], the “log2 fold change of degron read counts” value amounted to 1.61 under setting [1], 0.446 under setting [2], 1.19 under setting [3] and 2.17 (compound: thalidomide).
As to LHCPICGFSCTQKGNLLRHIKL [46L_47H_49P_50I_52G_53F_54S_55C_67L_, Q9UKT9], the “log2 fold change of degron read counts” value is 3.33 under setting [1], 3.49 under setting [2], 2.83 under setting [3] and 2.54 (compound: thalidomide).
On the same counts, the results for LMCPICGFSCTQKGNLLRHIKL [46L_47M_49P_50I_52G_53F_54S_55C_67L_, Q9UKT9] are 1.63, 2.78, 2.99 and 2.69.
On the same counts, the results for LGCPICGFSCTQKGNLLRHIKL [46L_47G_49P_50I_52G_53F_54S_55C_67L_, Q9UKT9] are 3.62, 2.62, 2.12 and 1.55.
As to LKCPICGFSCTQKGNLLRHIKL [46L_47K_49P_50I_52G_53F_54S_55C_67L_, Q9UKT9], the “log2 fold change of degron read counts” value is, setting by setting: under setting [1], 1.33; under setting [2], -0.186; under setting [3], -0.695; (compound: thalidomide) 1.64.
On the same counts, the results for LACPICGFSCTQKGNLLRHIKL [46L_47A_49P_50I_52G_53F_54S_55C_67L_, Q9UKT9] are 3.69, 3.18, 2.48 and 2.94.
For LSCPICGFSCTQKGNLLRHIKL [46L_47S_49P_50I_52G_53F_54S_55C_67L_, Q9UKT9], the “log2 fold change of degron read counts” value runs as follows: under setting [1], 3.04; under setting [2], 3.05; under setting [3], 2.54; (compound: thalidomide) 2.8.
Taken in the same sequence, the figures for LLCPICGFSCTQKGNLLRHIKL [46L_47L_49P_50I_52G_53F_54S_55C_67L_, Q9UKT9] were 1.38, 0.88, 1.79 and 2.5.
Consider LGCPICGFECTQKGNLLRHIKL [46L_47G_49P_50I_52G_53F_54E_55C_67L_, Q9UKT9], for which the “log2 fold change of degron read counts” value came to 1.95 under setting [1], 0.368 under setting [2], 0.47 under setting [3] and 0.369 (compound: thalidomide).
As to LTCEICGFWCTQKGNLLRHIKL [46L_47T_49E_50I_52G_53F_54W_55C_67L_, Q9UKT9], the “log2 fold change of degron read counts” value is, setting by setting: under setting [1], -0.648; under setting [2], -0.501; under setting [3], 0.784; (compound: thalidomide) 0.539.
Taken in the same sequence, the figures for FDCDICGAAFTQKGNLLRHIKL [46F_47D_49D_50I_52G_53A_54A_55F_67L_, Q9UKT9] were 0.561, -1.32, -1.46 and -0.827.
Taken in the same sequence, the figures for FRCEICGHVFTQKGNLLRHIKL [46F_47R_49E_50I_52G_53H_54V_55F_67L_, Q9UKT9] were -2.92, -3.64, -1.71 and -2.21.
For the sequence FMCNVCGAAFTQKGNLLRHIKL [46F_47M_49N_50V_52G_53A_54A_55F_67L_, Q9UKT9], the “log2 fold change of degron read counts” value reads like this: under setting [1], -1.07; under setting [2], -0.0279; under setting [3], 2; (compound: thalidomide) 0.272.
As to FTCEVCGAGFTQKGNLLRHIKL [46F_47T_49E_50V_52G_53A_54G_55F_67L_, Q9UKT9], the “log2 fold change of degron read counts” value by setting is: under setting [1], 2.39; under setting [2], 2.34; under setting [3], 2.42; (compound: thalidomide) 2.32.
For the sequence FNCDVCGAFFTQKGNLLRHIKL [46F_47N_49D_50V_52G_53A_54F_55F_67L_, Q9UKT9], the “log2 fold change of degron read counts” value runs as follows: under setting [1], -1.57; under setting [2], -2.42; under setting [3], -1.91; (compound: thalidomide) -2.42.
For LDCNQCGFCCTQKGNLLRHIKL [46L_47D_49N_50Q_52G_53F_54C_55C_67L_, Q9UKT9], the “log2 fold change of degron read counts” value by setting is: under setting [1], -2.36; under setting [2], -3.41; under setting [3], -2.85; (compound: thalidomide) -2.58.
Turning to FTCEICGAWFTQKGNLLRHIKL [46F_47T_49E_50I_52G_53A_54W_55F_67L_, Q9UKT9], the “log2 fold change of degron read counts” value runs as follows: under setting [1], -0.788; under setting [2], -0.479; under setting [3], 1.12; (compound: thalidomide) 1.04.
As for FRCSVCGHLFTQKGNLLRHIKL [46F_47R_49S_50V_52G_53H_54L_55F_67L_, Q9UKT9], the “log2 fold change of degron read counts” value was -2.53 under setting [1], -3.16 under setting [2], -2.34 under setting [3] and -2.39 (compound: thalidomide).
Taken in the same sequence, the figures for LYCNQCGFQCTQKGNLLRHIKL [46L_47Y_49N_50Q_52G_53F_54Q_55C_67L_, Q9UKT9] were -1.36, -0.758, -1.33 and -2.14.
Taken in the same sequence, the figures for LQCPICGFSCTQKGNLLRHIKL [46L_47Q_49P_50I_52G_53F_54S_55C_67L_, Q9UKT9] were 2.67, 2.76, 2.41 and 3.53.
On the same counts, the results for LYCPICGFSCTQKGNLLRHIKL [46L_47Y_49P_50I_52G_53F_54S_55C_67L_, Q9UKT9] are 3.73, 3.72, 3.09 and 2.7.
Take LWCPICGFECTQKGNLLRHIKL [46L_47W_49P_50I_52G_53F_54E_55C_67L_, Q9UKT9]: the “log2 fold change of degron read counts” value under setting [1] was 2.12, the “log2 fold change of degron read counts” value under setting [2] was determined as 2.64, the “log2 fold change of degron read counts” value under setting [3] was 2.17 and the “log2 fold change of degron read counts” value (compound: thalidomide) was determined as 0.382.
Taken in the same sequence, the figures for LQCPICGFWCTQKGNLLRHIKL [46L_47Q_49P_50I_52G_53F_54W_55C_67L_, Q9UKT9] were 0.033, 0.594, 1.15 and 2.58.
LYCPICGFECTQKGNLLRHIKL [46L_47Y_49P_50I_52G_53F_54E_55C_67L_, Q9UKT9]: the “log2 fold change of degron read counts” value is, setting by setting: under setting [1], 2.78; under setting [2], 2.56; under setting [3], 2.08; (compound: thalidomide) 0.736.
Take LWCPICGFSCTQKGNLLRHIKL [46L_47W_49P_50I_52G_53F_54S_55C_67L_, Q9UKT9]: the “log2 fold change of degron read counts” value by setting is: under setting [1], 3.31; under setting [2], 3.57; under setting [3], 2.84; (compound: thalidomide) 2.33.
Taken in the same sequence, the figures for LTCPICGFSCTQKGNLLRHIKL [46L_47T_49P_50I_52G_53F_54S_55C_67L_, Q9UKT9] were 2.51, 3.37, 2.87 and 3.49.
As to LQCPICGFGCTQKGNLLRHIKL [46L_47Q_49P_50I_52G_53F_54G_55C_67L_, Q9UKT9], the “log2 fold change of degron read counts” value reads like this: under setting [1], 2.46; under setting [2], 2.07; under setting [3], 1.63; (compound: thalidomide) 3.23.
On the same counts, the results for LTCPICGFECTQKGNLLRHIKL [46L_47T_49P_50I_52G_53F_54E_55C_67L_, Q9UKT9] are 0.6, 1.64, 1.55 and 2.4.
